Data reported in the supplement of paper PMC6411743.
± gives the standard deviation of the averaged measurements. About 6,200 targets were measured; listed, in parts, are those with the largest changes and a random draw of the rest.

compound: Nc1ncnc2c1ncn2[C@@H]1O[C@H](COP(=O)(O)OP(=O)(O)NP(=O)(O)O)[C@@H](O)[C@H]1O [adenylyl imidodiphosphate]; assay: NP40-soluble protein abundance relative to vehicle (solubility fold change) (ratio); higher = more soluble protein in presence of AMP-PNP; conditions: concentration: 1mM
Procedure, shortened: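 Values are fold changes against the detergent-processed vehicle, based on vsn-normalised intensities. Jurkat crude lysate was treated at eight concentrations from 0.1 to 10 mM (10 min at room temperature, then 3 min at 37 °C), solubilised with 0.8% NP40 and benzonase, ultracentrifuged and analysed by TMT-labelled LC-MS/MS over three independent experiments.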

Chain of UniProt O75152 (O75152 whole entry): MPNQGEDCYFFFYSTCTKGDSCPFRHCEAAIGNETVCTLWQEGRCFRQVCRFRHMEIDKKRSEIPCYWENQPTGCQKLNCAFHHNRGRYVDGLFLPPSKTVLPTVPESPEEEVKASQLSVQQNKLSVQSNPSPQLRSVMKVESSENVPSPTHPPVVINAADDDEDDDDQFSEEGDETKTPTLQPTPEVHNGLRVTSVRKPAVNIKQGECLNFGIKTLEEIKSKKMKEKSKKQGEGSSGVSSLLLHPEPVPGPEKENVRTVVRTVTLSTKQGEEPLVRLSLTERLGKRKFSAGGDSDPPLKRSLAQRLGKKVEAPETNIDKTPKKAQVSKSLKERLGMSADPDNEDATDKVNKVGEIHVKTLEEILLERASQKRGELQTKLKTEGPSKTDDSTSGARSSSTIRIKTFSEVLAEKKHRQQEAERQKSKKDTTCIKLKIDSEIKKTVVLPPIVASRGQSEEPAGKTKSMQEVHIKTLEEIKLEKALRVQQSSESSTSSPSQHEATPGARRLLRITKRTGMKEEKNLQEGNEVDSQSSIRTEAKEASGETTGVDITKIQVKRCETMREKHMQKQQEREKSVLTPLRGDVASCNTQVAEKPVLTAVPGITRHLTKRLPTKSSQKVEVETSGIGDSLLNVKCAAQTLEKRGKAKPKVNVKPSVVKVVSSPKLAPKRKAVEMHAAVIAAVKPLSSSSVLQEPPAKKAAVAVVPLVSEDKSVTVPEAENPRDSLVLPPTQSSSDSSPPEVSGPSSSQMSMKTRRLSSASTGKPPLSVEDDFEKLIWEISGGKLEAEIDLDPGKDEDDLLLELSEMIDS
Chain of UniProt Q71RG4 (Q71RG4 whole entry, one chain of several): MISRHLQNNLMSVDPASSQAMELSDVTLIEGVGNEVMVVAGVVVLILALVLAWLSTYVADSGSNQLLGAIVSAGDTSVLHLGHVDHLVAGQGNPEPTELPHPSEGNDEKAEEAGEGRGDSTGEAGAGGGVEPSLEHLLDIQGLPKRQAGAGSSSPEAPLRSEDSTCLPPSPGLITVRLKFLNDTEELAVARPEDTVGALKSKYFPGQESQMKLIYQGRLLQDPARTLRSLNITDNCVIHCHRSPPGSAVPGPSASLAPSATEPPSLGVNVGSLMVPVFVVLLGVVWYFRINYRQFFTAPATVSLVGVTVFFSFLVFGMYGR
Chain of UniProt Q13309 (Q13309 whole entry, one chain of several): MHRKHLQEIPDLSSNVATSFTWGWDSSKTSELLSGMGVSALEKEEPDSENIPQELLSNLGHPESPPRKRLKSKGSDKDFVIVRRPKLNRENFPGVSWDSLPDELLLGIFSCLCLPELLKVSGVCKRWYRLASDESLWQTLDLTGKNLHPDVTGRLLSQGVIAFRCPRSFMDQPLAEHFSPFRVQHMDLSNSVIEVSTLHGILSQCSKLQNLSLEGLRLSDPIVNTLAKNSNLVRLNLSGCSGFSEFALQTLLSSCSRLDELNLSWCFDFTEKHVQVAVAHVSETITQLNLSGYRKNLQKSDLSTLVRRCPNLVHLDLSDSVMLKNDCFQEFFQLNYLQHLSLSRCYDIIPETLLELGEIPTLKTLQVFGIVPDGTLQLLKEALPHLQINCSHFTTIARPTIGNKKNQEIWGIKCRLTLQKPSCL
Chain of UniProt Q8NI36 (Q8NI36 whole entry, one chain of several): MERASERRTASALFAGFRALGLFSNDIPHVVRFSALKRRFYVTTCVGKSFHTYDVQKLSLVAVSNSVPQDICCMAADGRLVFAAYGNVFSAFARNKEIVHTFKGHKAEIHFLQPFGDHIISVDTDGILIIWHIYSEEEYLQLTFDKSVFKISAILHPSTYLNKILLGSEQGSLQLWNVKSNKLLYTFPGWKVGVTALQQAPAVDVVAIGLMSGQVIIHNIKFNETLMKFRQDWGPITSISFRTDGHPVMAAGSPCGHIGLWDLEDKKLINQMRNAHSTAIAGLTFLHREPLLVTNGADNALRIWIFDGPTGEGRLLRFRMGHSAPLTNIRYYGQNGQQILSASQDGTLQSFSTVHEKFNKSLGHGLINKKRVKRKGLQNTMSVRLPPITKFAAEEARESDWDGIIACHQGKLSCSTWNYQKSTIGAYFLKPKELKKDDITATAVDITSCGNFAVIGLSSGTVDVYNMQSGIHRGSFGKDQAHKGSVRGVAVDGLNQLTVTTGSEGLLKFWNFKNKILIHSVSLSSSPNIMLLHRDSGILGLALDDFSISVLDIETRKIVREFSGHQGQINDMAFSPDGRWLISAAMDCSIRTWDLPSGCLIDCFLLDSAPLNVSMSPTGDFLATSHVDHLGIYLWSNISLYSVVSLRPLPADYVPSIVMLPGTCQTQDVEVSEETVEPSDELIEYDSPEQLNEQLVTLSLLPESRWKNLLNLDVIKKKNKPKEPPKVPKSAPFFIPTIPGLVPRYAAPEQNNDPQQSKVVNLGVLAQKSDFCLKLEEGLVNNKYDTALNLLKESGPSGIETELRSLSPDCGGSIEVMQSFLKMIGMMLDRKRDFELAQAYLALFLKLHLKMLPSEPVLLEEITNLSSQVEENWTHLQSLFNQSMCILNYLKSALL
Chain of UniProt Q9NWL6 (Q9NWL6 whole entry, one chain of several): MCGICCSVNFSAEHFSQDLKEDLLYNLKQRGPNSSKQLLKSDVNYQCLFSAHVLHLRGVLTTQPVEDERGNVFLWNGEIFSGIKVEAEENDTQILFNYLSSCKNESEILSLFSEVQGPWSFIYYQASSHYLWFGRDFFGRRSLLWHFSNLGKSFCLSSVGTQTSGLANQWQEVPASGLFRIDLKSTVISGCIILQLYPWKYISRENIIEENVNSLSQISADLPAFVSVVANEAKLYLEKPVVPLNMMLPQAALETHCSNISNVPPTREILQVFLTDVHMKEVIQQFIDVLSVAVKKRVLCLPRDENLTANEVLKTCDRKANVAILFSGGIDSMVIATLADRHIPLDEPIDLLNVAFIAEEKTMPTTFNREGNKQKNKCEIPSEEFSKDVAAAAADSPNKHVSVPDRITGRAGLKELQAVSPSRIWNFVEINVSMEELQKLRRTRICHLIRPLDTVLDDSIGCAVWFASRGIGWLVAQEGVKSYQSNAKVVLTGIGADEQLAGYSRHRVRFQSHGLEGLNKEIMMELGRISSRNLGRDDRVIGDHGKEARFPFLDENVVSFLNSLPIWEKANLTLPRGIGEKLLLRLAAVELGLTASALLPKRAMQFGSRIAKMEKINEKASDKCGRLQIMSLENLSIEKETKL
Chain of UniProt O14735 (O14735 whole entry): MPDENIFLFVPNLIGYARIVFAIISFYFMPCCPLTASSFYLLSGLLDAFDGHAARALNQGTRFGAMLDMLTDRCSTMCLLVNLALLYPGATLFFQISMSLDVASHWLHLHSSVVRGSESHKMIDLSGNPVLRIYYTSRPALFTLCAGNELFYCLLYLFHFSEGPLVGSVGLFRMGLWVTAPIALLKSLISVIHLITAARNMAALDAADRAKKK
Chain of UniProt Q96C57 (Q96C57 whole entry, one chain of several): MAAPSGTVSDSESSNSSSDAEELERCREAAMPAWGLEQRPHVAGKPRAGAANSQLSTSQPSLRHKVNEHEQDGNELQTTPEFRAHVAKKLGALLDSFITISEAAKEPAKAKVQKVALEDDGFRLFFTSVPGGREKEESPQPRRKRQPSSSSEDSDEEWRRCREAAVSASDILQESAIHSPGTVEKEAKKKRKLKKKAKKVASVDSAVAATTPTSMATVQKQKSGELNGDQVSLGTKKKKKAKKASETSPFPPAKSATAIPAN
Chain of UniProt Q9BVL2 (Q9BVL2 whole entry, one chain of several): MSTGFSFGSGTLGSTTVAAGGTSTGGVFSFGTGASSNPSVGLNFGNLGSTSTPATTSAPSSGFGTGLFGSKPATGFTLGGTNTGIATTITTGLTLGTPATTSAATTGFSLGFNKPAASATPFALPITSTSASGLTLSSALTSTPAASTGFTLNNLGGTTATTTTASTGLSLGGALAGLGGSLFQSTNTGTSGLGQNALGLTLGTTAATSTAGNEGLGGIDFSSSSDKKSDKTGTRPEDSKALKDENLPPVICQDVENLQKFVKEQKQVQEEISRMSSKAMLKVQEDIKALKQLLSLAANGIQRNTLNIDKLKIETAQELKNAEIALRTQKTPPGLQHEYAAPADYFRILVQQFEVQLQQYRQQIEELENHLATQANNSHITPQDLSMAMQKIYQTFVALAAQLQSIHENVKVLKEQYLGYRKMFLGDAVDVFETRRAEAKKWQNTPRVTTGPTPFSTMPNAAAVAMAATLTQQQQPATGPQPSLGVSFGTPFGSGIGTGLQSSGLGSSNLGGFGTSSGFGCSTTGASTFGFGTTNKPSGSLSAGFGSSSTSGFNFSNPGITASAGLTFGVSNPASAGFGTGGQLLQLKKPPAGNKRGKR
Chain of UniProt O14734 (O14734 whole entry, one chain of several): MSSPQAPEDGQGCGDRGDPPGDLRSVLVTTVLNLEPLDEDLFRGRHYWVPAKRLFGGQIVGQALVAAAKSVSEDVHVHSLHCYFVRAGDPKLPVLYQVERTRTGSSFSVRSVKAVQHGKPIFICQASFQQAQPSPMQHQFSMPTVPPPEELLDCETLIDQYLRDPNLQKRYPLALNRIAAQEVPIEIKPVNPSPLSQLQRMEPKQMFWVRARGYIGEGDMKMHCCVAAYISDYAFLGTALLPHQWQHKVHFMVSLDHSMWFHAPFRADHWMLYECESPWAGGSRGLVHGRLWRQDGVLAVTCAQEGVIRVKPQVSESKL
Chain of UniProt P62191 (P62191 whole entry, one chain of several): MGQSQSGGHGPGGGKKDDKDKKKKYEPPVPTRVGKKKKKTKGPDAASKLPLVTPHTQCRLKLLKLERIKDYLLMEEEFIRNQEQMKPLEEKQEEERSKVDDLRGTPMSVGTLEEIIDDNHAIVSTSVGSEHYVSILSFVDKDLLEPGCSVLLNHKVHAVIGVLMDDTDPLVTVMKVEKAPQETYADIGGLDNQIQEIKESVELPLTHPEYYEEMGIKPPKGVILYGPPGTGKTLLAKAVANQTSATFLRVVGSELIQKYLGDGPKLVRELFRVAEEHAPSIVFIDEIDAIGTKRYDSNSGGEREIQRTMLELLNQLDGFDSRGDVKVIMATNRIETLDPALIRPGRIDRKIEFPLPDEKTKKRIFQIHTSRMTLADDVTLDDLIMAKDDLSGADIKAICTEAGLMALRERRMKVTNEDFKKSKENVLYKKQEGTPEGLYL

Question: Which NP40-soluble protein abundance does the source give for “C9JKL2|O95772|O95772-2|C9J3F5|C9JJ39|C9JPX5 (UniProt O95772)” here?
Answer: 1.02 ± 0.019

Question: With H7C5A7|O14734 (UniProt O14734) as the target, how does the NP40-soluble protein abundance read?
Answer: 0.962 ± 0.017

Question: For J3KNF8|O43169 (UniProt O43169), which NP40-soluble protein abundance is on record?
Answer: 1.15 ± 0.069

Question: SART1 (UniProt O43290) was tested. Which NP40-soluble protein abundance did it give?
Answer: 1.07 ± 0.048

Question: How did the NP40-soluble protein abundance turn out when H0YIV9|O43716 (UniProt O43716+H0YIV9) was run?
Answer: 0.973 ± 0.038

Question: Which NP40-soluble protein abundance does the source give for J3KNN5|Q9UJV9 (UniProt Q9UJV9) here?
Answer: 1.11 ± 0.029

Question: With CHMP2A (UniProt O43633) as the target, how does the NP40-soluble protein abundance read?
Answer: 0.949 ± 0.013

Question: With C9JIF9|P13798 (UniProt P13798) as the target, how does the NP40-soluble protein abundance read?
Answer: 0.953 ± 0.027

Question: For ZC3H11A (UniProt O75152), which NP40-soluble protein abundance is on record?
Answer: 0.86 ± 0.11

Question: Which NP40-soluble protein abundance does the source give for “F8VXC8|Q8TAQ2|Q8TAQ2-2|Q8TAQ2-3 (UniProt Q8TAQ2)” here?
Answer: 1.03 ± 0.034

Question: I3L4X7|Q13227|Q13227-2 (UniProt Q13227) was tested. Which NP40-soluble protein abundance did it give?
Answer: 0.982 ± 0.029

Question: How did the NP40-soluble protein abundance turn out when “E9PBG7|E9PF82|Q13557|Q13557-10|Q13557-11|Q13557-12|Q13557-3|Q13557-4|Q13557-5|Q13557-6|Q13557-8|Q13557-9 (UniProt Q13557)” was run?
Answer: 0.94 ± 0.026

Question: How did the NP40-soluble protein abundance turn out when A0A0A0MTB8|Q8NI36 (UniProt Q8NI36) was run?
Answer: 1.1 ± 0.06

Question: How did the NP40-soluble protein abundance turn out when “F8VU39|J3KPG5|Q9UIF9|Q9UIF9-2|Q9UIF9-3 (UniProt Q9UIF9)” was run?
Answer: 1 ± 0.015

Question: With A0A0B4J220 (UniProt E9PRG8) as the target, how does the NP40-soluble protein abundance read?
Answer: 1.14 ± 0.051

Question: F5H0R1|Q9H6E5 (UniProt Q9H6E5) was tested. Which NP40-soluble protein abundance did it give?
Answer: 0.994 ± 0.023

Question: For “E7ESS3|K7EKW3|Q71RG4|Q71RG4-2 (UniProt Q71RG4)”, which NP40-soluble protein abundance is on record?
Answer: 1.01 ± 0.037

Question: K7EK07|P84243 (UniProt P84243+K7EK07) was tested. Which NP40-soluble protein abundance did it give?
Answer: 0.97 ± 0.11

Question: How did the NP40-soluble protein abundance turn out when “A0A0A0MTL5|Q13309|Q13309-2 (UniProt Q13309)” was run?
Answer: 0.986 ± 0.041

Question: Which NP40-soluble protein abundance does the source give for CDIPT (UniProt O14735) here?
Answer: 0.928 ± 0.062

Question: J3KPP4|O95232 (UniProt O95232) was tested. Which NP40-soluble protein abundance did it give?
Answer: 1.02 ± 0.036

Question: With F8W1A0|P36873 (UniProt P36873) as the target, how does the NP40-soluble protein abundance read?
Answer: 0.983 ± 0.022

Question: Which NP40-soluble protein abundance does the source give for PSMD3 (UniProt O43242) here?
Answer: 0.909 ± 0.031

Question: With F5H7W8|Q96C57 (UniProt Q96C57) as the target, how does the NP40-soluble protein abundance read?
Answer: 1.17 ± 0.015

Question: How did the NP40-soluble protein abundance turn out when CCDC85C (UniProt A6NKD9) was run?
Answer: 0.9594 ± 0.0012

Question: With F6TLX2|Q9HC38-2 (UniProt Q9HC38) as the target, how does the NP40-soluble protein abundance read?
Answer: 1.01 ± 0.02

Question: Which NP40-soluble protein abundance does the source give for B4E0Y9|Q8NBY1|Q9P289 (UniProt Q9P289) here?
Answer: 0.999 ± 0.019

Question: For I3VM54|Q9Y2K7 (UniProt Q9Y2K7), which NP40-soluble protein abundance is on record?
Answer: 1.02 ± 0.016

Question: “E9PLV1|Q9NQV6|Q9NQV6-1|Q9NQV6-2|Q9NQV6-4|Q9NQV6-5|Q9NQV6-6|Q9NQV6-7|E9PRS0 (UniProt Q9NQV6)” was tested. Which NP40-soluble protein abundance did it give?
Answer: 1 ± 0.012

Question: With G3V4X1|P62191|P62191-2 (UniProt P62191) as the target, how does the NP40-soluble protein abundance read?
Answer: 0.942 ± 0.045

Question: For D6RCD0|Q8NBQ5 (UniProt Q8NBQ5), which NP40-soluble protein abundance is on record?
Answer: 0.995 ± 0.031

Question: Which NP40-soluble protein abundance does the source give for L0R819 (UniProt Q9NWL6) here?
Answer: 1.04 ± 0.017

Question: For “H7BYF2|Q5JRG1|Q9BVL2|Q9BVL2-2|Q9BVL2-3 (UniProt Q9BVL2)”, which NP40-soluble protein abundance is on record?
Answer: 1.031 ± 0.0089
